Compounds with a hit are over-represented: about 3.4% of the library has one in this group of screens.
rRNA inh HTS: reduced GFP signal of wild-type E. coli, primary screen, bacterial rRNA inhibitor project, GFP/RFP fluorescence, OD600, single point; E. coli WT GFP vs humanized-ribosome RFP mutants, 24 h; stronger effect = lower value; DMSO median 0, no signal -100; GFP signal change (wild-type ribosome), % (test concentration not listed); hit rate 1.6% among 350,000; AID 720706, 2013;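 active means significant combined selectivity score with lowered wild-type GFP, culture density cut under 30%, mutant RFP and density less affected; inactive means any of these conditions unmet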
EWS-Fli block: EWS/Fli-driven NR0B1 reporter inhibitors, primary screen, A673 cells, NR0B1 luciferase, luminescence, MLPCN library. viability-normalised. inhibition, % at 12.6 µM. hit rate 0.67% among 350,000. AID 651661, 2012;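 active means mean inhibition of at least 50% after viability correction, with every replicate also passing that limit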;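 further: firefly luciferase signal divided by Alamar Blue viability fluorescence both relative to DMSO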
PAX8 reporter: inhibitors of PAX8-driven TPO luciferase reporter, primary screen, RMG-I cells, single concentration. SteadyGlo, 24 h. inhibition, % at 12.6 µM. hit rate 1.2% among 360,000;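 active means mean replicate inhibition at least 60% with every replicate also reaching 60%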;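 further: luciferase light reporting Pax8 driven TPO promoter activity; plate controls were median of neutral control wells for no effect and mitoxantrone controls for full effect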
LGR2 antag: inhibitors of bursicon-induced LGR2 CRE-luciferase signal, primary screen, cell-based, HEK293, CRE-luciferase reporter, bursicon stimulation; bursicon-stimulated, 4 h; hit rate 0.35% among 380,000; inhibition, % at 9.99 µM; Drosophila bursicon receptor LGR2 (rickets);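 active means drop in luminescence signal, shown as inhibition above about 50% in the replicate tests, limit read from the data, passing the limit was not always enough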;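 further: agonist challenge used bursicon conditioned medium at about half maximal strength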
SIRT5 inh: SIRT5 desuccinylase inhibitors, primary screen, biochemical, fluorescence imaging, single point, set 5. NAD-dependent protein deacylase sirtuin-5, mitochondrial (Homo sapiens), Q9NXA8. Purified SirT5, succinyl-peptide AMC, trypsin-coupled fluorescence. inhibition, % at 15 µM. hit rate 1.1% among 330,000. AID 652115, 2013; in the data active means inhibition above about 15%
Target sequence (Q9NXA8 whole entry, looked up): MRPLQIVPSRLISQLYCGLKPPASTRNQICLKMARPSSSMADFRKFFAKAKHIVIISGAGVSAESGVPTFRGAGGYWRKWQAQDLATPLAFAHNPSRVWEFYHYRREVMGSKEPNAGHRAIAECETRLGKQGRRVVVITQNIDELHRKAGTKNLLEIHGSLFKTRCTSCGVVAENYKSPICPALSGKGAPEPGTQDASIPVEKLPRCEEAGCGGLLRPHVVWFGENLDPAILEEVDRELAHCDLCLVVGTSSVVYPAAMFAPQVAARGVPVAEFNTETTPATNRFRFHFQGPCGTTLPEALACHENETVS
PGC1a acetyl inh: inhibitors of PGC1a acetylation signal, primary screen, cell-based, U2OS, AlphaScreen, inhibitor mode | AlphaScreen anti-acetyl-lysine; with virally co-expressed GCN5 acetyltransferase | inhibition, % at 15.6 µM | hit rate 0.17% among 350,000;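 active means every replicate shows inhibition of at least 40%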;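 further: 0% = neutral control wells and 100% = positive control wells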
DNA binder FP: DNA binders by acridine orange displacement, dose response, counter-screen for EWS/Fli inhibitor project, biochemical, fluorescence polarization, cherry-pick. shares compounds with EWS-Fli block. salmon sperm DNA acridine orange fluorescence polarization. AC35, µM (series often up to 68 µM), for inactives: at the highest dose activity change, negative = DNA binding. hit rate 2% among 640. AID 720586, 2013;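 active means fitted curve reaches a 35% signal fall AC35 below twice the sample's top valid tested dose, actives reach about 48 µM in these data; inactive means the rest, including activity in the rising direction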;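 further: lower polarization ratio signals compound binding to DNA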
* marks the source's active call; other numbers are inactive results; ! = not active in a repeat.

For Cc1ccc(NC(=O)COC(=O)c2ccc3c(c2)OCO3)cc1S(=O)(=O)N1CCCCC1 the results were rRNA inh HTS -11, EWS-Fli block 72*, PAX8 reporter 3, LGR2 antag 12, SIRT5 inh -1 and DNA binder FP -5%.
O=C(Nc1ccc(Br)cc1)c1ccc(F)c(S(=O)(=O)N2CCN(c3ccccn3)CC2)c1 was read as rRNA inh HTS 14, EWS-Fli block 59*, PAX8 reporter 40, LGR2 antag 8, SIRT5 inh 1, PGC1a acetyl inh 9 and DNA binder FP -6%.
C#CCOCCOCCOCCNc1nc(N2CCN(C(=O)CCCCCCCCCCNC(=O)Cn3cc(C[C@@H](C)O)nn3)CC2)nc(N2CCN(C(=O)CCCCCCCCCCNC(=O)[C@H](CO)n3cc(CCCSC)nn3)CC2)n1 was read as rRNA inh HTS 13, EWS-Fli block 58*, PAX8 reporter 39, LGR2 antag -9, SIRT5 inh 20*, PGC1a acetyl inh -21 and DNA binder FP 12%.
CC(=O)N1C2CN(CC(F)(F)F)CC1C2c1ccc(Br)cc1 (centres undefined) was read as rRNA inh HTS -7.
C[C@@H]1CN([C@H](C)CO)C(=O)c2cc(NC(=O)CCC(F)(F)F)ccc2O[C@@H](C)CCCCO[C@H]1CN(C)Cc1ccc(C(F)(F)F)cc1 was read as rRNA inh HTS 0, EWS-Fli block 24, PAX8 reporter -7, LGR2 antag 47, SIRT5 inh 3 and PGC1a acetyl inh 17.
For C/C(=C\c1ccccc1)C(=O)N1CCC=CC1=O the results were EWS-Fli block 55*, PAX8 reporter 20, SIRT5 inh 10, PGC1a acetyl inh -4 and DNA binder FP -3%.
Screening COC(=O)Cc1ccc(NC(=O)c2ccccc2Cl)cc1 returned rRNA inh HTS -14, EWS-Fli block 66*, PAX8 reporter -41, LGR2 antag -26, SIRT5 inh 2 and DNA binder FP -11%.
`Cc1cccc(CN2C(=O)/C(=C\c3ccc(C(=O)NCCCN4CCN(C)CC4)cc3)Oc3ccccc32)c1` gave rRNA inh HTS 5, EWS-Fli block 65*, PAX8 reporter inconclusive, LGR2 antag 9, SIRT5 inh -7 and DNA binder FP -13%.
`Oc1c(C(c2ccc(Cl)cc2)N2CCCC2)cc(Cl)c2cccnc12` (centres undefined) gave rRNA inh HTS -50, EWS-Fli block 53*, PAX8 reporter 70*, LGR2 antag 19, SIRT5 inh -1 and DNA binder FP -2%.
`C=CCOC(=O)c1sc(NC(=O)c2ccc(OC)cc2)nc1C` gave rRNA inh HTS 6, EWS-Fli block 56*, PAX8 reporter 18, LGR2 antag -36, SIRT5 inh -1, PGC1a acetyl inh -4 and DNA binder FP 2%.
`C(=Cc1cnc2ccccc2n1)c1ccc2c(c1)OCO2` gave rRNA inh HTS 5, EWS-Fli block 88*, PAX8 reporter 97*, LGR2 antag 99*, SIRT5 inh -2, PGC1a acetyl inh -10 and DNA binder FP 1%.
`Cc1ccc2c(=O)n3c(nc2c1)C(Cc1ccc(O)cc1)NC(=O)c1cc2ccccc2cc1-3` (centres undefined) gave rRNA inh HTS -7, EWS-Fli block 53*, PAX8 reporter 45, LGR2 antag 3, SIRT5 inh 1, PGC1a acetyl inh -9 and DNA binder FP -8%.
C[C@H](O)C#Cc1ccc2c(c1)O[C@@H](CN(C)Cc1ccc(-c3ccccc3)cc1)[C@H](C)CN([C@@H](C)CO)S2(=O)=O was read as rRNA inh HTS -1, EWS-Fli block 67*!, PAX8 reporter 87*, LGR2 antag 20, SIRT5 inh 17*!, PGC1a acetyl inh -16 and DNA binder FP -9%.
O=C(CCCN1C(=O)S/C(=C\c2ccccc2)C1=O)NNC(=O)c1ccccc1O was read as rRNA inh HTS 3, EWS-Fli block 74*, PAX8 reporter 57, LGR2 antag -23, SIRT5 inh -2, PGC1a acetyl inh -9 and DNA binder FP 13%.
Screening O=C(CCCN1C(=O)/C(=C/c2ccccc2Cl)SC1=S)NNC(=O)c1ccc(Cl)cc1Cl returned rRNA inh HTS 6, EWS-Fli block 72*, PAX8 reporter 21, LGR2 antag 16, SIRT5 inh 0, PGC1a acetyl inh 8 and DNA binder FP 4%.
Screening O=C(C1CCCC1)N1CC2(C1)[C@@H](c1ccccc1)[C@@H](CO)N2C(=O)NC1CCCC1 returned rRNA inh HTS 1, EWS-Fli block -6, LGR2 antag -17 and SIRT5 inh -1.
`CCOc1ccc(C(c2c(NC(=O)c3ccccc3)sc(C)c2C)N2CCN(CCO)CC2)cc1` (centres undefined) gave rRNA inh HTS -42, EWS-Fli block 80*, PAX8 reporter 4, LGR2 antag -5, SIRT5 inh 1 and DNA binder FP -14%.
`CO[C@@H]1CN(C)C(=O)c2cc(NC(=O)C3CC3)ccc2OC[C@H](C)N(C(=O)c2ccccc2F)C[C@@H]1C` gave rRNA inh HTS 0, EWS-Fli block -2, PAX8 reporter 8, LGR2 antag 4, SIRT5 inh 7 and PGC1a acetyl inh -3.
For COc1ccc(Cl)cc1NC(=O)COC(=O)CNC(=O)c1ccc([N+](=O)[O-])c(C)c1 the results were PAX8 reporter -5, LGR2 antag 6 and PGC1a acetyl inh 1.
`Cc1noc(C)c1NC(=O)N(C)C[C@H]1Oc2c(NC(=O)c3ccc(-c4nccs4)cc3)cccc2C(=O)N([C@@H](C)CO)C[C@H]1C` gave rRNA inh HTS 2, EWS-Fli block -5, LGR2 antag -11, SIRT5 inh -1 and PGC1a acetyl inh -4.
`CO[C@@H]1CN(C)C(=O)c2ccc(NS(=O)(=O)c3cn(C)cn3)cc2OC[C@@H](C)N(C)C[C@H]1C` gave rRNA inh HTS 1, EWS-Fli block -3, PAX8 reporter -6, LGR2 antag 22, SIRT5 inh -3 and PGC1a acetyl inh -13.
Screening COc1cccc(N2CCN(CC(=O)NC(C)c3ccccc3)CC2)c1 (centres undefined) returned rRNA inh HTS 7, EWS-Fli block 14, PAX8 reporter 1, LGR2 antag -10, SIRT5 inh -2 and PGC1a acetyl inh 1.
For COCCNC(=S)N1CCN(c2nc(-c3ccc(Cl)cc3)cs2)CC1 the results were rRNA inh HTS -21, EWS-Fli block 8, PAX8 reporter -3, LGR2 antag 5, SIRT5 inh -2 and PGC1a acetyl inh 7.
Screening COc1ccc(NC(=O)Nc2ccc3c(c2)C(=O)N([C@H](C)CO)C[C@@H](C)[C@@H](CN(C)Cc2ccc(-c4ccccc4)cc2)O3)cc1 returned rRNA inh HTS -2, EWS-Fli block -2, LGR2 antag -3, SIRT5 inh 19* and PGC1a acetyl inh -11.
